Compound activity as filed in PubChem.
Mdm2-MdmX inh = disrupts the human Mdm2-MdmX interaction. SaOS-2 split-luciferase Mdm2/MdmX complementation, luminescence. inhibition, % at 8 µM. 330,000 tested, 3% active. AID 485346;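 active means inhibition of at least 50% at 8 µM in the primary screen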
Gli-Sufu antag = Gli-Sufu pathway antagonism | Sufu-KO-LIGHT fibroblasts, Gli luciferase reporter luminescence | 340,000 tested, 0.74% active | inhibition, % at 5 µM | AID 588413;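 active means inhibition above about 55%, limit read from the data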;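 further: 0% = DMSO-treated cells and 100% = wells with medium but no cells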
Jurkat NFkB inh = inhibitors of the PMA/ionomycin-induced NF-kB reporter in Jurkat cells; PMA/ionomycin-induced NF-kB luciferase reporter, luminescence; inhibition, % at 4 µM; 330,000 tested, 0.53% active; AID 435003; in the data active means inhibition above about 50%
697 NFkB inh = lowers PMA/ionomycin-induced NF-kB signal in 697 B cells; 697 B-cell NF-kB luciferase reporter, 16 h; inhibition, % at 4 µM; 330,000 tested, 0.33% active; AID 435022; in the data active means inhibition above about 35%
aSyn UTR inh = MLPCN primary screen, SNCA 5' untranslated region | 300,000 tested, 0.82% active | inhibition, % (tested at 7.5 µM) | alpha-synuclein 5'UTR reporter, inhibitor activity; in the data active means inhibition above about 60%;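 further: H4 neuroglioblastoma cells stably carrying SNCA 5'UTR luciferase fusion; 0% = DMSO wells and 100% = positive control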
CSC inhib = cancer stem cell inhibition | inhibition, % at 7.5 µM | cancer stem cell-like cells viability, luminescence | 300,000 tested, 1.1% active | AID 2717; in the data active means inhibition above about 75%; tested in HMLE shEcad cells
Jurkat NFkB conf = inhibitors of the PMA/ionomycin-induced NF-kB reporter in Jurkat cells, retest; shares compounds with Jurkat NFkB inh; Jurkat NF-kB luciferase, 16 h; inhibition, % at 4 µM; 2,700 tested, 27% active; AID 435020;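 active means inhibition reaching about 45% at 4 µM in either replicate, limit read from the data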;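 further: plate controls were PMA/ionomycin stimulated DMSO wells for no effect and unstimulated DMSO wells for full effect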
697 NFkB conf = lowers PMA/ionomycin-induced NF-kB signal in 697 B cells. shares compounds with 697 NFkB inh. 697 B-cell NF-kB luciferase, 16 h. inhibition, % at 4 µM. 2,000 tested, 35% active. AID 449746; in the data active means inhibition mostly above about 28%, no sharp cut-off; inactive means mostly below about 22%
Mdm2-MdmX conf = human Mdm2/MdmX binding inhibition, confirmed; shares compounds with Mdm2-MdmX inh; luminescent assay; inhibition, % at 8 µM; 10,000 tested, 55% active; in the data active means inhibition above about 40%
FLuc counter = full-length luciferase inhibition in Mdm2/MdmX counter-screen; shares compounds with Mdm2-MdmX inh; SaOS-2 full-length luciferase counterscreen, luminescence; inhibition, % at 8 µM; 6,200 tested, 77% active; AID 504607;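 active means mean inhibition at 8 µM reaching about 37%, which flags the compound as non-specific, limit read from the data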;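 further: p53-null SaOS-2 cells with luciferase driven by a doxycycline-inducible promoter; compound on cells about two nights before reading with doxycycline added after day one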
* marks the source's active call; other numbers are inactive results; i = inactive; . = not tested or not shown. This is a sample that favours compounds with a hit; in the whole collection about 4.5% have one here.

SMILES	Mdm2-MdmX inh	Gli-Sufu antag	Jurkat NFkB inh	697 NFkB inh	aSyn UTR inh	CSC inhib	Jurkat NFkB conf	Mdm2-MdmX conf	FLuc counter	others
COC(=O)c1nn(-c2ccccc2)c(Cl)c1/C=N/O	19	-6	-13	6	26	12	.	.	.
COc1ccc(S(=O)(=O)Nc2cccc(-c3ccc4nncn4n3)c2)cc1F	50*	18	58*	-7	15	54	50*	66*	61*
CC1Oc2ccccc2C=C1/C=N/Nc1ccc(C(=O)O)cc1 (stereo not drawn)	-70	-104	-126	-350	-95	-23	.	.	.	697 NFkB conf=-104
CCCCCCCCNCCS(=O)(=O)NC1CCCCC1	.	-3	.	.	.	.	.	.	.
CCOc1ccc2c(c1)sc(N)[n+]2Cc1cc(C)cc2cccnc12	58*	20	62*	-80	55	-6	51*	65*	60*
COc1cccc(N2CCN(c3ncnc4c3cnn4-c3ccc(C)cc3C)CC2)c1	90*	14	87*	22	-26	42	70*	100*	28
O=C(NCCN1C(=O)S/C(=C/c2cccnc2)C1=O)c1ccc(S(=O)(=O)N2CCCC2)cc1	.	3	.	.	.	.	.	.	.
CCCCOc1ccccc1NC(=O)Cn1c(-c2nonc2N)nc2ccccc21	90*	31	59*	35*	124*	61	30	20	.	697 NFkB conf=-56
COC(=O)c1cn[nH]c1NC(=S)Nc1ccc(Cl)c(Cl)c1	56*	-32	-278	-420	-101	-5	-109	-20	.	697 NFkB conf=-215
Cn1nc([N+](=O)[O-])nc1Sc1nnc(-c2ccccc2)o1	100*	46	74*	-165	92*	-2	70*	76*	52*
Cn1c(SCC(=O)NC(=O)Nc2ccccc2)nnc1-c1ccncc1	24	-2	0	3	-19	-1	.	.	.
Cc1cc2c(cc1C)C(c1ccccc1OC(C)C)CC(=O)N2 (stereo not drawn)	57*	2	52*	-76	-12	96*	36	55*	43*
Cc1ccc(Nc2nc(-c3ccccc3)cs2)nc1	-215	-100	-248	i	33	.	-151	.	.	697 NFkB conf=-271
C/C(=N\Nc1nncc2ccccc12)c1ccc(O)cc1	-175	-48	-133	-298	-4	4	.	.	.	697 NFkB conf=-154
N#CC1=C(N)OC2=C(CCc3ccccc32)C1c1ccccc1 (stereo not drawn)	74*	25	76*	-37	70*	3	8	52*	143*
Oc1ccc(Nc2nc3ccccc3nc2Nc2ccc(O)cc2)cc1	100*	-14	84*	-127	108*	78*	54*	-2	.
Cc1cc(C)nc(/N=C(\N)Nc2cccc(OCc3ccccc3)c2)n1	73*	19	70*	-40	7	-12	22	50*	66*
COc1ccc(CNc2ncc(-c3ccc(F)cc3)n2C)c2ccccc12	57*	56*	71*	40*	65*	8	50*	25	.	697 NFkB conf=48*
Cc1cc(/C=N/n2cnnc2)c(C)n1-c1ccc(OCc2ccc(Cl)cc2)cc1	61*	63*	52*	4	-37	46	23	62*	92*
O=C(c1cnc(Cl)c(Cl)c1)N1CCC(Cc2ccccc2)CC1	5	5	0	3	21	5	.	.	.
Nc1ncc(-c2nnnn2-c2ccc(Cl)cc2)c(-c2ccc(Cl)cc2)n1	57*	2	56*	-28	10	58	21	68*	46*
C/C(=N\NC(=O)c1ccc(F)cc1)c1ccccn1	97*	12	100*	-371	-93	104*	-21	60*	58*	697 NFkB conf=0
COc1ccc(COc2cc(-c3cccc(OC)c3)nc3ccc(N)cc23)cc1	60*	33	52*	-119	-33	46	-2	51*	120*
C=CCNC(=O)c1cccc(C(F)(F)F)c1	-3	3	-8	-11	10	-14	.	.	.
Cn1c(SCC(=O)c2ccc3c(c2)NC(=O)CO3)nc2ccccc21	14	-7	2	-2	-37	8	.	.	.
SMILES	Mdm2-MdmX inh	Gli-Sufu antag	Jurkat NFkB inh	697 NFkB inh	aSyn UTR inh	CSC inhib	Jurkat NFkB conf	Mdm2-MdmX conf	FLuc counter	others
Cc1ccc(S(=O)(=O)/N=C2\C=C(Nc3ccc(O)cc3)C(=O)c3ccccc32)cc1	95*	94*	64*	19	.	133*	99*	89*	5
Fc1ccccc1/C=N/NC(=S)Nc1ccc(Cl)cc1Cl	80*	-6	53*	-29	47	64	-79	72*	90*
Cc1ccc(S(=O)(=O)n2cnc3cc([N+](=O)[O-])ccc32)cc1C	3	-4	0	5	9	6	.	.	.
COc1ccc(OC)c(C2C(C(N)=O)=C(C)Nc3nc(CCCO)nn32)c1 (stereo not drawn)	5	-2	8	12	5	-3	.	.	.
Cc1cccc(N2CCN(C(=O)c3ccc4[nH]c(C)c(C)c4c3)CC2)c1C	60*	-4	56*	-37	.	62	52*	58*	71*
CC(C)OC(=O)c1sc2nc(-c3ccccc3)ccc2c1N	52*	9	-290	-276	1	7	-8	45*	180*	697 NFkB conf=-81
COc1cc(NS(=O)(=O)c2ccc(C)cc2)c2ncccc2c1	89*	88*	100*	-5	69*	38	62*	99*	5
Cc1cc(C(=O)COC(=O)c2ccc[nH]c2=O)c(C)n1-c1ccccc1F	-17	-63	-49	-55	26	3	.	.	.
CC1CC(C)CN(S(=O)(=O)c2ccc(NC(=O)c3ccc(=O)[nH]c3)cc2)C1 (stereo not drawn)	59*	-5	54*	-36	.	42	49*	51*	74*
O=C(O)CCn1cc(/C=C2/NC(=S)N(c3ccccc3)C2=O)c(-c2ccccc2)n1	0	-12	-2	8	-16	-9	.	.	.
CCN(CC)c1ccc(-c2nn3c(-c4ccccc4OC)nnc3s2)cc1	76*	39	79*	-119	83*	93*	64*	65*	73*
